This note sets out measurements from ChEMBL document CHEMBL5308504, “Tm Shift (DSF) assay results for EUbOPEN Chemogenomics Library” (2023).

The term ΔTm denotes the change in melting temperature against a reference sample.

Assay [1] has as its target Bromodomain-containing protein 4 (Homo sapiens) (UniProt O60885). The following applies: Compound concentration 20.0 uM, Protein concentration 2.0 uM, Result type QC Liability.
The target of assay [2] is T1, Transcription intermediary factor 1-alpha (Homo sapiens) (UniProt O15164).
T1 sequence (whole entry): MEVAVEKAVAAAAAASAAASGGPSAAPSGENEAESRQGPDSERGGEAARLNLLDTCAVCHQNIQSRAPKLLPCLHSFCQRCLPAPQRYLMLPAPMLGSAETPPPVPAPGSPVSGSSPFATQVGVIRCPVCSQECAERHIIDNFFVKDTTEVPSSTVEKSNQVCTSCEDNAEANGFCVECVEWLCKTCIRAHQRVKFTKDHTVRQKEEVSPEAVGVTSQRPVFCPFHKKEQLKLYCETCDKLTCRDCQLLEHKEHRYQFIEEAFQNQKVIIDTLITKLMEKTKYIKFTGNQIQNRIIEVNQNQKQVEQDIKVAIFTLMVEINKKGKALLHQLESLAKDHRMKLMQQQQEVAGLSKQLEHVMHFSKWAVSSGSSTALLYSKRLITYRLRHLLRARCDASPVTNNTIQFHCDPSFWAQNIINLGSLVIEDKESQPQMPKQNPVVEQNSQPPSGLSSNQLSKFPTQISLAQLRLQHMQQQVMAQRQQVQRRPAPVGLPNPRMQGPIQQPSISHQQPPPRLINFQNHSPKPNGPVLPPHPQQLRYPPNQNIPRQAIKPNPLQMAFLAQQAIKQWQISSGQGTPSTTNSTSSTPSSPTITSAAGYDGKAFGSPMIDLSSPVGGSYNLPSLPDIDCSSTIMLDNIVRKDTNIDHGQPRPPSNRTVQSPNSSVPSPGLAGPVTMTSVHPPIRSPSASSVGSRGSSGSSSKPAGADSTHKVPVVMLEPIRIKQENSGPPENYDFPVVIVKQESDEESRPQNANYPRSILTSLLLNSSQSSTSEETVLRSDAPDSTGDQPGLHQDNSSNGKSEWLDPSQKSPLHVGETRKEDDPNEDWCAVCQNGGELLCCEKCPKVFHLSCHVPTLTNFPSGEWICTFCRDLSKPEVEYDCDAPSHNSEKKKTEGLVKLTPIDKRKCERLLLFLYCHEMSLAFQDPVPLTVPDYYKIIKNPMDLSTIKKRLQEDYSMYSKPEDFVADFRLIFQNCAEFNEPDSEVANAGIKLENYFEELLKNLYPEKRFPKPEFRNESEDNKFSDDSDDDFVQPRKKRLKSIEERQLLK
The settings on record: Compound concentration 20.0 uM, Protein concentration 2.0 uM, Result type QC Liability.

Regarding `CC(C)(C)NC(=O)c1cncn1C1CCN(c2ccc(-c3nnc(C(F)(F)F)o3)cn2)CC1`, the figures for the ΔTm in assay [1] and in assay [2] were -0.5 °C and 0.46 °C, respectively.
On the same counts, the results for `CC(C)c1nc2c(c3c1[C@H](c1ccc(C(F)(F)F)cc1)OC31CCOCC1)[C@H](O)CC(C)(C)C2` are -0.03 °C and 0.26 °C.
Take `O=C(O)c1ccc2c(c1)nc(NCc1ccccc1)c1ncncc12`: the ΔTm was -2.21 °C in assay [1] and 0.06 °C in assay [2].
In the same order, the values of `Cc1cc(=O)n(C)c2cc(N3C(=O)CC[C@H](NS(=O)(=O)CC(C)C)[C@H]3c3ccc(Cl)cc3)ccc12` are -3.01 °C and -3.49 °C.
As to `Nc1ncc2c(n1)-c1c([nH]c3ccc(C4=CCOCC4)cc13)CCC2`, the ΔTm in assay [1] is -0.2 °C; in assay [2], 0.27 °C.
In the same order, the values of `O=C(O)CCCCN(CCc1cc(F)ccc1OCc1ccc(-c2ccc(C(F)(F)F)cc2)cc1)Cc1ccc(C(=O)O)cc1` are 0.73 °C and -0.3 °C.
In the same order, the values of `C/C=C1\C(=O)CC2C3CCC4=CC(=O)CC[C@]4(C)C3CC[C@]12C` (some centres undefined) are -2.62 °C and -2.32 °C.
In the same order, the values of `COc1cc(C(=O)NC2CCN(C)CC2)ccc1Nc1ncc(C(F)(F)F)c(NCc2ccc(C)cc2N(C)S(C)(=O)=O)n1` are -2.71 °C and -3.38 °C.
As to `Cc1cn([C@H](C)CC#N)c(=O)c2cc(Cn3nc(C(F)F)cc3Cl)nn12`, the figures for the ΔTm in assay [1] and in assay [2] were -1.08 °C and -1.23 °C, respectively.
In the same order, the values of `Cc1cc(Cn2c(N3CC4(CNC4)C3)nc3cc(Cl)cc(N4CCN(C)CC4)c32)cc(C)c1F` are -0.27 °C and 0.27 °C.
On to `CN(C)[C@H]1CCN(c2cc(C(F)(F)F)c(C#N)c(Nc3cccc(CCC(=O)O)c3)n2)C1`, for which the ΔTm is -0.8 °C in assay [1] and 0.26 °C in assay [2].
On the same counts, the results for `Cn1nc(-c2ccc(C(N)=O)cc2)c2ccccc2c1=O` are 0.79 °C and 0.31 °C.
Turning to `O=C1NC(=NCc2cccs2)SC1=Cc1ccc2ncccc2c1`, the ΔTm was 0.38 °C in assay [1] and -1.13 °C in assay [2].
In the same order, the values of `O=C(Nc1snnc1C(=O)Nc1ccc(N2CCCC2)cc1)c1cncc(C(F)(F)F)c1` are -0.7 °C and -1.14 °C.
In the case of `O=C(O)c1cc(F)c2nc(N3[C@@H]4CC[C@H]3C[C@@H](OCc3c(-c5ccccc5OC(F)(F)F)noc3C3CC3)C4)sc2c1`, the ΔTm was -7.4 °C in assay [1] and -1.62 °C in assay [2].
For `Fc1ccc(-c2nc(-c3c(F)cccc3F)[nH]c2-c2ccncc2)cc1`, the ΔTm is 0.95 °C in assay [1] and -2.15 °C in assay [2].
In the same order, the values of `CC1CCN(c2ccnc(NCc3cn(C)cn3)n2)CC1` are -1.06 °C and -0.77 °C.
On the same counts, the results for `Cc1c(N2CCNCC2)nc2ccc(Br)cc2c1C(=O)NC[C@H](CCC(=O)O)c1ccccc1Cl` are -1.62 °C and -1.51 °C.
`N=C(N)NCCC[C@H](NC(=O)CC1(CC(=O)N2CCN(C3c4ccccc4NC(=O)c4ccccc43)CC2)CCCC1)C(=O)NCCn1c(=O)n(-c2ccccc2)n(-c2ccccc2)c1=O` (some centres undefined): the figures for the ΔTm in assay [1] and in assay [2] were 0.44 °C and -2.38 °C, respectively.
Consider `CC#CCC(C)[C@H](O)/C=C/[C@@H]1[C@H]2C/C(=C/CCCC(=O)O)C[C@H]2C[C@H]1O` (some centres undefined), for which the ΔTm is -2.19 °C in assay [1] and 0.19 °C in assay [2].
In the same order, the values of `CCn1c(-c2nonc2N)nc2ccccc21` are -0.33 °C and -1.27 °C.
In the same order, the values of `N=C(N)NCCC[C@@H](NC(=O)C(c1ccccc1)c1ccccc1)C(=O)NCc1ccc(CNC(N)=O)cc1` are 0.42 °C and 0.26 °C.
On the same counts, the results for `Cn1c(C2(NC(=O)c3ccc(NCC4CCCCC4)nc3)CCC2)nc2ccc(/C=C/C(=O)O)cc21` are 0.73 °C and 0.39 °C.
Regarding `NC(=O)c1ccc(-c2nc(-c3ccc4c(c3)OCCO4)c(-c3ccccn3)[nH]2)cc1`, the ΔTm was -0.56 °C in assay [1] and -0.21 °C in assay [2].
On the same counts, the results for `CC(C)(O)[C@H](F)CN1Cc2cc(NC(=O)c3cnn4cccnc34)c(N3CCOCC3)cc2C1=O` are -0.35 °C and -2.63 °C.
In the same order, the values of `O=C(Nc1cccc(Nc2nccc(Nc3cccc(C(F)(F)F)c3)n2)c1)C1CC1` are 1.77 °C and 1.03 °C.
With `Cc1cc(-c2cnc(N)c3c(-c4ccc5scnc5c4)csc23)n(C)n1`, the shift in melting temperature (ΔTm) in assay [1] is -1.04 °C; in assay [2], -1.95 °C.
In the same order, the values of `COc1cc(-c2cn(C)c(=O)c3cnccc23)c(OC)cc1CN(C)C` are -0.72 °C and 0.32 °C.
In the same order, the values of `CCc1nc(C2CCC2)n2nc(-c3ccccc3)[nH]c(=O)c12` are 0.07 °C and 0.37 °C.
On the same counts, the results for `CCCN1CCC(C#N)(NC(=O)[C@H](CC(C)(C)C)NC(=O)N2CCOCC2)CC1` are -0.48 °C and 0.46 °C.
Consider `CC(C)(O)c1cn(-c2ccc(-c3cccc(S(C)(=O)=O)c3)cc2)c(C(C)(C)c2ccccc2Cl)n1`, for which the ΔTm in assay [1] was -4.36 °C; in assay [2] it was -3.39 °C.
On the same counts, the results for `CN1CCC(C#N)(NC(=O)[C@@H](NC(=O)N2CCOCC2)C(C)(C)C)CC1` are 0.17 °C and 0.14 °C.
In the same order, the values of `Cc1cnc(Nc2ccc(C(=O)N3CCN(C)CC3)cc2)nc1N[C@@H]1CCC[C@@H]1C(N)=O` are -1.32 °C and -3.2 °C.
`COc1cccc(-c2c(C)c(Cc3c(F)cccc3C(F)(F)F)c3n(c2=O)[C@@H]([C@@H](N)c2ccccc2)CS3)c1F`: the ΔTm was -3.06 °C in assay [1] and 0.28 °C in assay [2].
In the same order, the values of `COc1cc(CN(CCN)C(=O)N[C@@H](C)c2ccccc2)ccc1OCc1ccccc1` are -1.26 °C and -0.9 °C.
On the same counts, the results for `Cc1cc(SCc2sc(-c3ccc(C(F)(F)F)cc3)nc2C)ccc1OCC(=O)O` are -3.91 °C and -2.79 °C.
On the same counts, the results for `Cn1nc(C(=O)NCc2ccc(C(=O)O)cc2)cc1-c1ccc2[nH]ccc2c1` are -0.1 °C and 0.43 °C.
